Screens deposited in PubChem BioAssay by National Center for Advancing Translational Sciences (NCATS).
IMPase Li cell: membrane-permeable IMPase blocker, potentiated with lithium; 210,000 tested, 0.35% active; CHO-M1 cells, IP1 TR-FRET (IP-One), carbachol + lithium; Potency, µM (doses to about 59.4 µM), usual class: inhibitors;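 further: IP1 builds up when IMPase is blocked and the TR-FRET signal falls; nearly all actives have a fitted effect of over 50% in size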
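CHO cells stably expressing M1 receptor (2000/well, cultured 16–30 h) treated 30 min at 37C with compound plus low lithium. Cytosolic IP1 by TR-FRET (665/620 ratio and 620 channel) after 10 min lysis; AC50 by Hill fit.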
IMPase cell inh: cell-permeable inhibitors of inositol monophosphatase (IMPase); P97697; CHO-M1 cells, IP1 accumulation, HTRF TR-FRET ratio; inhibition (IP1 accumulation), % at 46.1 µM; 120,000 tested, under 10 active; active means well fitted curve in the direction sought with a large enough effect in the signal ratio, not every such curve was filed as active; inconclusive means small, poorly fitted or top-dose-only effect, or a change in a side signal; inactive means no such curve, though single readings can be large or run the other way; the % refers to the signal ratio;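 further: cells stimulated with carbachol in lithium chloride buffer; higher means more IMPase inhibition seen as more IP1 and lower FRET ratio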
Target sequence (P97697 whole entry, looked up): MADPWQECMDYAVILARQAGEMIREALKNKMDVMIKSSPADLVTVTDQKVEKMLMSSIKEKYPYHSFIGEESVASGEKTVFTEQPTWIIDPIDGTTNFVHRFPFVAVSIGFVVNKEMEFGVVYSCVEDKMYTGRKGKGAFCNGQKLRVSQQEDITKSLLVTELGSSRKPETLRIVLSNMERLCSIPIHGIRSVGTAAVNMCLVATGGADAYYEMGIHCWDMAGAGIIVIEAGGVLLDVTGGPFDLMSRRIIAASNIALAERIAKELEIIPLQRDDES
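Cellular IMPase inhibition is scored as a rise in cytosolic IP1, detected by competitive TR-FRET between d2-labelled IP1 and a europium anti-IP1 antibody. M1-expressing CHO cells were stimulated with carbachol for 30 min at 37C, with lithium (50 mM LiCl) present in the buffer.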
ALOX12 inhib: 12-hLO (ALOX12) enzyme inhibition | P18054 | purified 12-hLO, xylenol orange hydroperoxide absorbance | Potency, µM (titrated, usually from 57.1 µM), usual class: inhibitors | 150,000 tested, 0.12% active; further: nearly all actives have a fitted effect of over 55% in size
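Hydroperoxide formation by human 12-lipoxygenase from 40 uM arachidonic acid was followed colorimetrically via ferric-xylenol orange complex, using the 573/405 nm absorbance ratio. Enzyme concentration was 150 nM, with 30 min reaction at room temperature.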
PNC assembly inh: perinucleolar compartment assembly inhibition. PC3M PTB-GFP, PNC prevalence imaging, 16 h; active compounds read low. activity change (PNC), negative = inhibition, % at 10 µM. 140,000 tested, 3.1% active. AID 2417;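 active means readout at or below -70, meaning at least 70% loss of cells showing the perinucleolar compartment, a nuclear body marking cancer cells; inconclusive means readout between -30 and a set limit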
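Compounds are pinned in duplicate onto adhered PC3M cells stably expressing GFP-tagged PTB and incubated 16 h at 37 C. Cells are then fixed, nuclei stained with Hoechst, and PNC-positive cells counted.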
HPGD inh: HPGD (human) dehydrogenase inhibition; P15428; 150,000 tested, 4.3% active; Potency, µM, actives largely listed as inhibitors; purified HPGD, NADH fluorescence kinetic, PGE2 substrate; AID 894; active means well fitted inhibition curve with a large enough effect, not every such curve was filed as active; inconclusive means small, poorly fitted or top-dose-only effect, or another doubt; inactive means no such curve, though single readings can be large or run the other way
Target sequence (P15428 whole entry, looked up): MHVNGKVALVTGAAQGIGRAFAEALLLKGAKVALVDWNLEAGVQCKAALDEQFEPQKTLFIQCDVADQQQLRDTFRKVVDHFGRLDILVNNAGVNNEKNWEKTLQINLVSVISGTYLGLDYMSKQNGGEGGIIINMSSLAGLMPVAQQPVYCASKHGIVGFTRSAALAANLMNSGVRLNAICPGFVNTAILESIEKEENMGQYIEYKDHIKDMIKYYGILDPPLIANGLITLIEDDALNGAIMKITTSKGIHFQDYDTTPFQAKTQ
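NADH formation kinetics: reaction with 30 uM PGE2 and 1 mM NAD+ (final), 20 nM enzyme, Tris-HCl pH 8 with Tween 20, after 15 min compound preincubation at room temperature. Fluorescence change, last versus first of five reads.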
ALDH1A1 block: ALDH1A1 (human) enzyme inhibition; Purified ALDH1A1, NADH fluorescence, propionaldehyde substrate; P00352; Potency, µM (top dose mostly 75.3 µM), most hits filed as inhibitors; 220,000 tested, 7.3% active; AID 1030; active means well fitted inhibition curve with a large enough effect, not every such curve was filed as active; inconclusive means small, poorly fitted or top-dose-only effect, or another doubt; inactive means no such curve, though single readings can be large or run the other way
A number is an active result; 0 = inactive; ? = inconclusive; - = not tested or not shown; ! = not active in a repeat; [ ] = dose if it differs, or a comment. Shown are actives, neighbours in structure and some others; about 11% of the full set was active somewhere. Unless noted, the call rests on the fitted dose curve; in most records, active means well fitted curve in the direction sought with a large enough effect; inconclusive means small, poorly fitted or top-dose-only effect, or another doubt; inactive means no such curve, though single readings can be large; an effect the other way counts as inactive or inconclusive.

SMILES	IMPase Li cell	IMPase cell inh	ALOX12 inhib	PNC assembly inh	HPGD inh	ALDH1A1 block
O=C(Cc1cccs1)N(c1ccc(Br)cc1)C1C=CS(=O)(=O)C1 (configuration not stated)	0	-	-	-	-	0
O=C(CCCCCn1c(=S)[nH]c2ccccc2c1=O)N1CCOCC1	?	0	0	0	14.1µM	0
Cc1c(/C=C(\C#N)C(=O)Nc2cccc(Cl)c2)c2ccccc2n1Cc1ccccc1Cl	-	0	-	-	-	-
O=C(CN1C(=O)NC2(CCCCC2)C1=O)N1CCN(S(=O)(=O)c2ccccc2)CC1	0	-	-	-	-	0
CC(C)CC(=O)NC1(C(F)(F)F)C(=O)Nc2c1c(=O)[nH]c(=O)n2-c1ccccc1 (configuration not stated)	-	0	-	-	-	-
COc1ccc(C(=O)N2CCCC(CCC(=O)NCc3ccc(F)c(F)c3)C2)o1 (configuration not stated)	0	-	-	-	-	16µM
CN(C)c1ccc(CNC(=O)C2CCN(S(=O)(=O)c3ccc4c(c3)CCC(=O)N4)CC2)cc1	0	0	0	0	0	18µM
COc1ccc2c(c1)C(=O)[C@@H](OC(=O)NCCOc1ccccc1)[C@H](c1ccc(OC)c(Br)c1)O2	0	-	-	-	0	0
CC1CCCC(C)N1C(=O)Cn1c(SCC(=O)Nc2ccc3c(c2)OCO3)nc2ccccc21 (configuration not stated)	0	0	0	?	0	5µM
CSc1nc(-c2ccco2)nn1C(=O)Cc1ccccc1	0	0	0	?	0	0
COc1ccc(N2CCN(C(=O)CSc3ccccc3N)CC2)cc1	0	0	0	?	?	25µM
O=C(c1ccc(Cl)cc1)n1nc(-c2ccccc2)nc1NCc1ccco1	-	0	-	-	-	-
CCC(=O)Nc1ccc2c(c1)C(=O)c1ccccc1C2=O	0	0	0	0	0	7.9µM
COc1ncc2nc(CCc3ccccc3)c(=O)n(CCC#N)c2n1	0	-	0	-	0	?
Cn1c(Cc2ccccc2)nnc1SCC(=O)Nc1ccc2c(c1)OCO2	0	0	0	0	0	0
COc1ccc(S(=O)(=O)N2CCc3ccccc32)cc1C(=O)NCCc1ccccn1	0	-	-	-	-	?
O=S(=O)(NCCCCCCc1ccccc1)c1cccc2c(Cl)cccc12	0	0	0	-	0	?
CCOc1ccccc1NC(=S)/C(=C(\[O-])c1ccc2c(c1)OCCO2)[n+]1ccc(CC)cc1	0	0	0	0	?	20µM
FC(F)(F)c1cc(-c2ccco2)nc(NCc2ccco2)n1	0	?	0	0	0	0
COc1ccc(C(=O)CSc2nnc(-c3cc4ccccc4cc3O)n2Cc2ccco2)cc1	0	0	0	0	0	?
CN(C)c1ccc(N=Nc2ccccc2C(=O)OCC(=O)NC2CCCC2)cc1	-	0	0	-115	-	0
CC1=C(C(=O)Nc2ccccc2)C(c2ccc(O)cc2)n2nc(-c3ccc(Cl)cc3)nc2N1 (configuration not stated)	-	0	-	-	-	-
CC1CC(C)CN(CCOCCSc2ccccc2)C1 (configuration not stated)	0	-	0	?	0	14.1µM
CN(C)/C=N/c1cnc(C(=O)c2ccc(Cl)cc2)n1C	0	0	0	0	15.8µM	0
C/C(N)=C(/C#N)C(=O)CSc1nnc(Nc2ccccc2)s1	0	-	-	-	-	0
SMILES	IMPase Li cell	IMPase cell inh	ALOX12 inhib	PNC assembly inh	HPGD inh	ALDH1A1 block
Cc1cccc(NC(=O)CSC2=NN3CCCC(=O)N=C3S2)c1C	0	-	-	-	-	31.6µM
Cc1ccccc1Nc1oc(-c2ccccc2)nc1-c1cccc2ccccc12	0	-	0	-	0	25.1µM
CCOC(=O)c1ccc(Nc2nnc3nc(C)cc(C)n23)cc1	0	0	0	0	22µM	?
Oc1c(C=Nc2ccccc2)sc(=S)n1Cc1ccccc1	0	-	-	-	-	1.41µM
COc1ccc(CCNC(=O)C(=O)NCc2ccc(C)cc2)cc1OC	0	0	0	?	0	3.16µM
O=C(c1ccc(F)cc1)N1CCN=C1c1ccccc1	0	-	0	-96.1	0	0
COc1ccc(C)cc1N(CC(=O)N1CCc2ccccc2C1)S(C)(=O)=O	0	-	-	-	-	0
CCn1c(N)c(C(=O)NCc2ccco2)sc1=S	0	0	0	?	22µM	14µM
COC(=O)COc1cc(Br)c(/C=C2/SC(=O)N(CC(=O)N3CCCC3)C2=O)cc1OC	0	0	0	0	0	20µM
COc1cc(/C=C2\SC(=O)N(c3cccc(Cl)c3)C2=O)cc([N+](=O)[O-])c1O	0	-	-	-	-	0.891µM
COC(=O)C1(C(=O)OC)C/C=C\C/C=C\c2ccccc2[C@@H]1C[N+](=O)[O-]	0	-	0	-	0	0
COc1ccc(N(C(=O)Cc2cccs2)C2C=CS(=O)(=O)C2)cc1 (configuration not stated)	0	-	-	-	-	28µM
O=C(NCCC1=CCCCC1)C(=O)NCc1ccccc1Cl	0	0	0	0	0	0
COc1ccc(CNc2ccc(Br)cc2)cc1	0	-	-	-	-	0
COC(=O)C1(C(=O)OC)C/C=C\Cc2ccccc2[C@@H]1C[N+](=O)[O-]	0	-	0	-	0	0
CCN(CC)c1ccc(C=NCCc2ccc(S(N)(=O)=O)cc2)cc1	0	-	-	-	-	0.13µM
CCN1/C(=C/c2ccc3cc(C)ccc3[n+]2CC)Sc2cc(C)c(C)cc21	0	-	-	-	-	0
O=C(/C=C\NCC(=O)c1ccccc1)c1ccc2ccccc2c1	-	0	0	?	-	4.47µM
COc1ccc(C2CC(=O)c3c([nH]c(C(=O)OC4CCCCCC4)c3C)C2)cc1 (configuration not stated)	-	0	-	-	-	-
O=C(NCCn1ccc2ccccc21)c1ccc(Cl)cc1	-	0	-	-	-	-
O=C(CSc1ccc(-c2ccco2)nn1)NCc1ccc(Cl)cc1	0	0	0	0	0	7.08µM
COc1ccc(OC)c(S(=O)(=O)N2CCN(c3c(C)cccc3C)CC2)c1	0	0	0	0	0	14.1µM
CN(C)CCCN1c2ccccc2Sc2ccc(Cl)cc21	0	0	0	-110!	0	0
CCN(CC)C(=O)CSc1ncnc2c1nnn2-c1ccc(OC)cc1	0	0	0	0	0	4µM
Cc1noc(C)c1C(=O)N1CCC2(CCN(Cc3nccs3)CC2)CC1	0	-	0	-	0	0
CC[C@H](C)[C@@H]1O[C@]2(CC[C@@H]1C)C[C@H]1C[C@H](CC=C(C)[C@@H](O[C@H]3C[C@H](OC)[C@H](O[C@H]4C[C@H](OC)[C@H](O)[C@H](C)O4)[C@H](C)O3)[C@@H](C)C=CC=C3CO[C@@H]4[C@@H](O)C(C)=C[C@H](C(=O)O1)[C@@]34O)O2	-	0	0	-	-	-
O=C(Nc1nnc(SCC(=O)N2CCOCC2)s1)c1ccccc1Cl	0	0	0	0	?	22µM
Cc1ccc(C(C)C)c(OCc2ccc(-c3nnco3)cc2)c1	0	0	0	0	10µM	0
COc1cccc(CNC(=O)CCC2CCCN(C(=O)c3ccc(OC)c(F)c3)C2)c1 (configuration not stated)	0	-	-	-	-	?
